# About 83,000 compounds went through this panel and 20% of them were active in at least one assay; those are over-represented in the sample as a whole.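 Method: cells in 96-well plates; compound added at one concentration; 48 h incubation; percent growth measured; values under 10 scored active.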 Values without a mark were called inactive. Calls of active or inactive are those of the source.
# What was measured:
# Assay in all cases: NCI-60 one-dose screen, 48 h (100 = growth as untreated, 0 = no growth, -100 = all killed)
# Details in all cases: 10 µM unless noted
# SK-MEL-2 melanoma = system: SK-MEL-2 melanoma
# EKVX NSCLC = system: EKVX NSCLC
# SN12C renal = system: SN12C renal
# UO-31 renal = system: UO-31 renal
# TK-10 renal = system: TK-10 renal
# ACHN renal = system: ACHN renal
# CAKI-1 renal = system: CAKI-1 renal
# A498 renal = system: A498 renal
# CCRF-CEM leukemia = system: CCRF-CEM leukemia
# RPMI-8226 leukemia = system: RPMI-8226 leukemia
# OVCAR-8 ovarian = system: OVCAR-8 ovarian
# OVCAR-5 ovarian = system: OVCAR-5 ovarian
# OVCAR-4 ovarian = system: OVCAR-4 ovarian
# SK-OV-3 ovarian = system: SK-OV-3 ovarian
# IGROV1 ovarian = system: IGROV1 ovarian
# OVCAR-3 ovarian = system: OVCAR-3 ovarian
# HS 578T breast = system: HS 578T breast
# NCI/ADR-RES ovarian = system: NCI/ADR-RES ovarian
# MOLT-4 leukemia = system: MOLT-4 leukemia
# SR leukemia = system: SR leukemia
Structure (SMILES),growth (SK-MEL-2 melanoma),growth (EKVX NSCLC),growth (SN12C renal),growth (UO-31 renal),growth (TK-10 renal),growth (ACHN renal),growth (CAKI-1 renal),growth (A498 renal),growth (CCRF-CEM leukemia),growth (RPMI-8226 leukemia),growth (OVCAR-8 ovarian),growth (OVCAR-5 ovarian),growth (OVCAR-4 ovarian),growth (SK-OV-3 ovarian),growth (IGROV1 ovarian),growth (OVCAR-3 ovarian),growth (HS 578T breast) [%],growth (NCI/ADR-RES ovarian),growth (MOLT-4 leukemia),growth (SR leukemia)
O=C(NNc1nc2cc(F)ccc2n2c(CN3CCCCC3)ccc12)c1cnccn1,-67.2% (active),-78.2% (active),1.01% (active),-72.2% (active),-92.7% (active),-98.3% (active),-79.5% (active),-87.9% (active),-16.2% (active),-2.84% (active),-84% (active),-69.5% (active),-45.5% (active),-63.7% (active),-3.63% (active),-45.9% (active),23.7,-31.5% (active),–,–
CC(=O)NNc1ccc2nnc(-c3ccccc3)n2n1,102%,95.9%,97.1%,88.5%,106%,104%,90.9%,108%,108%,115%,100%,113%,109%,110%,108%,95.4%,100,104%,–,–
COCOc1cc2oc(C(=O)N[C@@H](Cc3ccccc3)C(O)C(=O)NCc3ccccc3)c(C)c(=O)c2cc1OCOC (some centres not stated),79.7%,107%,51.9%,87.1%,63.2%,66.9%,84.7%,-35.2% (active),104%,99.3%,22.2%,91.8%,43.9%,33.4%,101%,99%,71.4,98.5%,97.3%,–
COc1ccc(C(=O)Nc2n[nH]c(Nc3ccccc3)c2C#N)cc1,110%,90.1%,110%,90.7%,99.9%,99.3%,103%,108%,114%,133%,111%,97.6%,118%,119%,105%,111%,114,109%,–,–
Cc1cc(C)n(-c2ccc3nnc(-c4ccccc4)n3n2)n1,114%,88.5%,94.2%,-77.9% (active),95%,104%,74.7%,107%,112%,119%,96.9%,128%,92.9%,128%,111%,91.6%,117,76.1%,–,–
O=C(Nc1ccc(C(F)(F)F)cc1)Nc1ccc2oc(=O)ccc2c1,30%,12.2%,7.6% (active),-10.3% (active),36.1%,6.95% (active),22.9%,27.4%,16.1%,-20.4% (active),15.7%,39.5%,41.7%,16%,33%,26.7%,49.7,12.4%,–,–
NC(=S)Nc1cccc(NC(N)=S)c1,112%,101%,81.9%,70%,107%,96.3%,79.7%,101%,96.4%,109%,94%,104%,94.6%,126%,97.5%,88.5%,105,97.6%,89.7%,–
COc1cc(OC)cc(-c2cc3ccc(N(C)C)cc3c(=O)[nH]2)c1,33.6%,47%,36.7%,52.4%,79.1%,31.2%,34.2%,121%,15.5%,29.2%,5.26% (active),45.5%,72.6%,40.2%,29.3%,4% (active),47.3,0.753% (active),–,–
Cc1ccc(-c2nnc3ccc(N/N=C/c4ccccc4)nn23)cc1,102%,76.9%,101%,84.5%,104%,95.4%,83.3%,105%,88.8%,80.6%,87.1%,107%,69.1%,100%,98.9%,30.3%,46.6,84.1%,–,–
C=C1CCC2C3(C)COC(c4ccc(F)cc4)OC3CCC2(C)C1CC(O)C1=CCOC1=O (configuration not stated),19.9%,62.6%,32.1%,43.2%,96.6%,30.2%,53.3%,118%,–,21.9%,-2.76% (active),51%,53.8%,98%,36.5%,63.4%,71,0.657% (active),22.5%,21.6%
COc1ccc(NC(=O)Cn2c(O)c(N=Nc3ccc(S(N)(=O)=O)cc3)c3ccccc32)cc1,50.6%,62%,60%,84.1%,75.9%,35.2%,27.4%,103%,–,71.6%,24.5%,65.9%,82.2%,30.3%,34.4%,50.7%,80.7,93.8%,73.6%,83.8%
COc1ccc(/C=C/c2nc3ccccc3c(=O)n2CC(=O)Nc2ccc(Cl)cc2)cc1,99.9%,89.3%,55.3%,79.5%,116%,50.7%,43.1%,118%,–,84%,27%,92.7%,17.2%,78.7%,96.5%,50%,23.3,56.1%,82.2%,70.8%
C=C1CC[C@@H]2[C@]3(C)COC(c4cn[nH]c4-c4ccc(Br)cc4)O[C@@H]3CC[C@@]2(C)[C@@H]1C/C=C1/C(=O)OCC1O (some centres not stated),-68.4% (active),-51% (active),-64.9% (active),-92.1% (active),-65% (active),-100% (active),-40.9% (active),97.8%,–,3.94% (active),-9.48% (active),-75.9% (active),8.76% (active),-31.8% (active),-44.9% (active),-78.9% (active),19.1,-40% (active),2.63% (active),3.62% (active)
CCN(CC)CCOc1ccc(Nc2ncc3cc(-c4ccc(O)c(C#N)c4)c(=O)n(C)c3n2)cc1,105%,139%,69.5%,67.6%,96.8%,40.1%,45.9%,113%,–,65%,92.8%,88.2%,89.3%,64.7%,46.9%,83.7%,76.5,114%,3.63% (active),-8.11% (active)
C=C1CC[C@@H]2[C@]3(C)COC(c4cn[nH]c4-c4ccc(F)cc4)O[C@@H]3CC[C@@]2(C)[C@@H]1C/C=C1/C(=O)OCC1O (some centres not stated),-39% (active),-6.56% (active),-51.4% (active),-80.4% (active),-19.1% (active),-80.3% (active),1.51% (active),146%,–,0.899% (active),1.2% (active),-42.2% (active),32.9%,46.6%,-31.1% (active),-68.6% (active),44.8,-45.6% (active),1.15% (active),9.73% (active)
O=C(c1ccc(OCCN2CCOCC2)cc1)C1[C@H](c2ccc(Cl)cc2)[C@@H](c2ccccc2)NC12C(=O)Nc1ccc(Br)cc12 (some centres not stated),28.3%,19.8%,-8.07% (active),15.1%,40.2%,5.53% (active),15.4%,91.5%,–,9.08% (active),28.6%,41.3%,50.3%,37%,22.6%,29.5%,57.2,18.4%,-33.9% (active),-45.3% (active)

# From PubChem BioAssay (NCI)
